In PubChem BioAssay (NCI):
This is part of a sample that, as a whole, favours compounds with a hit. Of some 83,000 tested, about 20% had one in any assay.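 Growth was measured after 48 h exposure to one concentration of compound in 96-well plates. Values under 10 count as active.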 A number with no mark means an inactive call. Calls of active or inactive are those of the source.

Each compound was assayed on MDA-MB-468 breast (assay: NCI-60 one-dose screen, 48 h (100 = growth as untreated, 0 = no growth, -100 = all killed)). Conditions: 10 µM unless noted.
In the case of `CCOCC[P+](c1ccccc1)(c1ccccc1)c1ccccc1`, the growth was 2.17% (active).
Work on `COc1cccc2cc(N(C)c3nc(C)nc4ccsc34)ccc12` yielded a growth of 20.2%.
`COc1ccc(C2=NN(C(=O)c3ccc(S(C)(=O)=O)cc3)C(c3ccc(OC)c(OC)c3)C2)c(OC)c1` (centres undefined) gave a growth of 87%.
In the case of `COc1cccc(Cc2cc(-c3ccccc3)nn(CC(=O)c3ccccc3)c2=O)c1`, the growth was 90.6%.
For `COc1cc(-c2nn(-c3ccc(NC(=O)Nc4cc(C(F)(F)F)cc(C(F)(F)F)c4)cc3)cc2-c2ccncc2)ccc1Cl`, the growth was -15.2% (active).
For `CCN1C(=O)N(CC)C2C1NN=c1s/c(=C\c3ccc(Cl)cc3Cl)c(=O)n12` (centres undefined), the growth was 5.35% (active).
Work on `CC1(C)N=C(N)N=C(N)N1c1ccc(F)c(C(F)(F)F)c1` yielded a growth of 65.1%.
For `C[C@H](CCC[C@H](C)OS(=O)(=O)c1ccccc1)OS(=O)(=O)c1ccccc1`, the growth was 110%.
Work on `COc1cccc(-c2nn(-c3ccccc3)cc2-c2ccnc(NCCCNC(=O)c3cccc(C(F)(F)F)c3)c2)c1` yielded a growth of 17.3%.
For `N=C(N)c1ccc(-c2ccc(-c3ccc(F)cc3)s2)nc1`, the growth was 25.1%.
For `COc1cccc(O)c1/C=C(/C)c1ccc2c(OC)cccc2[o+]1`, the growth was 112%.
`CCCCCCCC(=O)SCC/C=C/[C@@H]1CC(=O)NCc2cccc(n2)C2=N[C@@](C)(CS2)C(=O)N[C@@H](C(C)C)C(=O)O1` was tested, and the growth was 12.4%.
Work on `O=C(Nc1nc(-c2ccc(Cl)cc2)nc2c1sc(=S)n2-c1ccccc1)C(F)(F)F` yielded a growth of 70.1%.
For `O=C(/C=C/c1cccnc1)/C=C/c1cccnc1`, the growth was -64.1% (active).
`CC(=O)N1N=C(c2ccc(F)cc2)CC1c1sc(N(C)Cc2ccccc2)nc1Cl` (centres undefined) was tested, and the growth was 98.1%.
Work on `CCC1(C2CCCC2)NC(=O)NC1=O` (centres undefined) yielded a growth of 101%.
Compound `O=C(c1ccc(Cl)cc1Cl)N1CCOCC1` has a growth of 99.5%.
`COC1=CC2C=C(C3N(c4ccccc4)NC(=O)[C@@H]4CCCN34)C(=O)NC2C=C1` (some centres undefined) was tested, and the growth was 114%.
`Oc1ccc(-c2[nH]c3ccccc3c2-c2nc3ccccc3o2)cc1` gave a growth of 26.1%.
With `CCCCc1ccc(C(O)(CCN2CC3CCC(CC3)C2)c2ccccc2)cc1` (centres undefined) the growth was 97.4%.
For `CC(C)(C)CC(C)(C)c1ccc(O)c(Cc2ccc(Cl)cc2Cl)c1`, the growth was -88.6% (active).
For `O=C(Nc1ncc(Cc2cccc(C(F)(F)F)c2)s1)C1COc2ccccc2O1` (centres undefined), the growth was 77.4%.
`CCN(CC)c1cc(C)c(Cc2c(OC)ccc3ccccc23)cc1C` was tested, and the growth was 99.6%.
For `CC(C)(C)c1cc(C[P+](c2ccccc2)(c2ccccc2)c2ccccc2)cc(C(C)(C)C)c1O`, the growth was -2.61% (active).
For `Cc1cc(-c2cc(OC(=O)c3ccccc3)ccc2Cl)cc2nnc(Nc3ccc(OCCN4CCCC4)cc3)nc12`, the growth was 84.3%.
In the case of `CN(C)c1ccc2c(N(C)C)cc(N(C)C)nc2c1`, the growth was 7.64% (active).
For `CC1(c2ccc(Br)cc2)NC(=O)NC1=O` (centres undefined), the growth was 110%.
`Cc1nc(-c2ccccc2)sc1CC#N` showed a growth of 104%.
In the case of `O=C1c2c(c3c4cc(Br)ccc4[nH]c3c3ccc4ccccc4c23)C(=O)N1CCO`, the growth was 100%.
